Where a name gives a salt, the structure may show the parent alone. ± gives the standard deviation.

This assay concerns Jurkat. Nature of the assay: mean cell size (FSC-A) relative to DMSO control (fraction of control); higher = larger cells. Particulars: 48 h. The essentials:
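Jurkat cells seeded at 600 cells/µl were incubated 1 h, then exposed for 48h to the Enzo Screen-Well FDA Approved Drug Library v2.0 at 25µM in 0.9% (v/v) final DMSO. Drugs that cut counts below 20% of controls were diluted 10-fold and retested, down to 25nM. Cell count and mean cell size (forward scatter area) were read on an Accuri C6 flow cytometer, relative to solvent-only controls. Plates held 6-12 controls; values are means of 3 biological replicates.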
In turn, `Cc1nnc(SCC2=C(C(=O)O)N3C(=O)[C@@H](NC(=O)Cn4cnnn4)[C@H]3SC2)s1` [Cefazolin·Na] (concentration: 25 µM) returned a mean cell size of 0.964 ± 0.048.

Turning to `Cc1ccnc2c1NC(=O)c1cccnc1N2C1CC1` [Nevirapine] (concentration: 25 µM), the mean cell size came out at 0.924 ± 0.051. To `C=CC[N+]1([C@H]2C[C@H]3[C@@H]4CC[C@H]5C[C@H](O)[C@@H](N6CCOCC6)C[C@]5(C)[C@H]4CC[C@]3(C)[C@H]2OC(C)=O)CCCC1` [Rocuronium Bromide] (concentration: 25 µM) belongs 0.952 ± 0.043. The figure for `CCCOc1ccc(C(=O)OCCN(CC)CC)cc1N` [Proparacaine·HCl] (concentration: 25 µM) is 1.06 ± 0.046; for `C[N+](C)(C)CCOC(N)=O` [Carbachol (Carbamylcholine ) Chloride] (concentration: 25 µM) it is 0.962 ± 0.019. To `C[N+]1(C)CCC(OC(=O)C(O)(c2ccccc2)C2CCCC2)C1` (configuration not stated) [Glycopyrrolate Iodide] (concentration: 25 µM) belongs 0.995 ± 0.037. As to `CC[C@]1(O)C[C@@H]2CN(CCc3c([nH]c4ccccc34)[C@@](C(=O)OC)(c3cc4c(cc3OC)N(C)[C@H]3[C@@](O)(C(=O)OC)[C@H](OC(C)=O)[C@]5(CC)C=CCN6CC[C@]43[C@@H]65)C2)C1` [Vinblastine Sulfate] (concentration: 25 nM), the mean cell size came to 0.971 ± 0.031.

As for `C#C[C@]1(O)CC[C@H]2[C@@H]3CCC4=CCCC[C@@H]4[C@H]3C(=C)C[C@@]21CC` [Desogestrel] (concentration: 25 µM), the mean cell size is 0.943 ± 0.018. In turn, `Cc1nccn1CC1CCc2c(c3ccccc3n2C)C1=O` (configuration not stated) [Ondansetron] (concentration: 25 µM) had a mean cell size of 0.97 ± 0.028. On to `CO[C@@]1(NC(=O)C2SC(=C(C(N)=O)C(=O)O)S2)C(=O)N2C(C(=O)O)=C(CSc3nnnn3C)CS[C@@H]21` (some centres not stated) [Cefotetan Disodium] (concentration: 25 µM), for which the mean cell size came to 0.951 ± 0.017. The figure for `Nc1c(CC(=O)O)cccc1C(=O)c1ccc(Br)cc1` [Bromfenac] (concentration: 25 µM) is 0.938 ± 0.018; for `CCOc1ccccc1OCCN[C@H](C)Cc1ccc(OC)c(S(N)(=O)=O)c1` [Tamsulosin·HCl] (concentration: 25 µM) it is 0.988 ± 0.037.

(Values after the supplement of paper PMC4709259.)
